Assay results: PubChem BioAssay
Calls of active or inactive are those of the source.

Legend:
[1] = molecular target: Albumin (Bos taurus) (UniProt P02769); assay: bovine serum albumin binders on microarray, profiling panel, artefact control for SMM control protein annotation, biochemical, small-molecule microarray, Alexa647 label, 635/667 nm fluorescence (AID 1118); conditions: BSA-A647 binding, fluorescence 635 nm, higher = more signal;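 further: score merges 667 nm emission intensity and signal-to-noise per printed compound spot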
Albumin (Bos taurus), sequence (P02769 whole entry, looked up): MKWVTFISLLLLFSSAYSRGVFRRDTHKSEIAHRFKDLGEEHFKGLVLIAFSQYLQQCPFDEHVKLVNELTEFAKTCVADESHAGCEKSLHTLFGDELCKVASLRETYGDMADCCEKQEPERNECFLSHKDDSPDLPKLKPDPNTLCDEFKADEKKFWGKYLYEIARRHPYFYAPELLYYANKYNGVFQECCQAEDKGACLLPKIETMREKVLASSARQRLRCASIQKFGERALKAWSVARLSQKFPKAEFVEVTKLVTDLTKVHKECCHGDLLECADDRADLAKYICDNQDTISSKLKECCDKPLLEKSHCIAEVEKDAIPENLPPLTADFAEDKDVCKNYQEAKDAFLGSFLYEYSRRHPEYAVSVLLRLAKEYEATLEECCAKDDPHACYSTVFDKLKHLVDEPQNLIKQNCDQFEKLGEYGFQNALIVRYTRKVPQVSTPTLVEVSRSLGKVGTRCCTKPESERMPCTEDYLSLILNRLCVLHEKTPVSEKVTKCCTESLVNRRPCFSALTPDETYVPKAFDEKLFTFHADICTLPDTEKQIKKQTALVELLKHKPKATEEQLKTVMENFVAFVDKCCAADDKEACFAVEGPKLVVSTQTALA

[2] = small-molecule microarray binders of probe aXIP, primary screen, biochemical, NeuroSMM set, 635/667 nm fluorescence (AID 1119); conditions: higher = more signal, called active from +8 up or from −8 down;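 further: probe is the protein aXip251-270 applied at 1 µg/mL to compound-printed slides; binding of probe to printed compounds measured as 667 nm fluorescence plus signal to noise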
[3] = small-molecule binders of probe aNOTCH3, primary screen, biochemical, small-molecule microarray, 635/667 nm fluorescence (AID 1120); conditions: higher = more signal;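 further: probe is a biotin-tagged antibody raised against NOTCH3 rather than NOTCH3 protein; score merges spot fluorescence near 667 nm with spot signal to noise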
[4] = small-molecule binders of probe aNOTCH2, primary screen, biochemical, small-molecule microarray, 635/667 nm fluorescence (AID 1121); conditions: higher = more signal;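 further: score merges feature fluorescence read at 667 nm with its signal to noise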
[5] = molecular target: Carbonic anhydrase 2 (Homo sapiens) (UniProt P00918); assay: CAII small-molecule binders, profiling panel, biochemical, small-molecule microarray, Alexa647-labelled CAII (AID 1122); conditions: CAII-A647 binding fluorescence, higher = more signal
[6] = COS7 lysate on small-molecule microarray, probe aHis, 635 nm (AID 1123); conditions: COS7 cell lysate, fluorescence, higher = more signal;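 further: z-score combines 667nm fluorescence intensity with signal-to-noise per printed compound spot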
[7] = compound binding in COS7 lysate, probe aLAP1, primary screen, cell lysate, small-molecule microarray (AID 1124); conditions: probe aLAP1, fluorescence, higher = more signal;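 further: lysate comes from COS7 cells expressing LAP1 and is applied at 0.3 µg/mL; score merges spot fluorescence near 667 nm with signal-to-noise over triplicate slides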
[8] = test system: Sam68 (KHDRBS1); assay: Sam68 small-molecule binders, primary screen, biochemical, small-molecule microarray, 635 nm fluorescence (AID 1125); conditions: small-molecule microarray binding, higher = more signal;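 further: score merges 667 nm channel intensity with signal to noise over triplicate slides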
[9] = test system: Chordin-like protein 2 (CHRDL2); assay: CHRDL2 small-molecule binders, primary screen, biochemical, small-molecule microarray, 635 nm fluorescence (AID 1126); conditions: small-molecule microarray binding, fluorescence 635 nm; higher = more signal;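 further: printed compound slides probed with Chrdl2 protein at 4 µg/mL for 1 h at 4 C; score merges 667 nm emission intensity with signal to noise over three replicate slides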
[10] = molecular target: Concanavalin-A (Canavalia ensiformis) (UniProt P02866); assay: ConA small-molecule binders, primary screen, artefact control for SMM control protein annotation, biochemical, small-molecule microarray, Alexa647 label, 635 nm (AID 1127); conditions: ConA-A647 binding fluorescence, higher = more signal;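 further: z combines 667 nm emission intensity with signal-to-noise across three replicate slides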
Concanavalin-A (Canavalia ensiformis), sequence (P02866 whole entry, looked up): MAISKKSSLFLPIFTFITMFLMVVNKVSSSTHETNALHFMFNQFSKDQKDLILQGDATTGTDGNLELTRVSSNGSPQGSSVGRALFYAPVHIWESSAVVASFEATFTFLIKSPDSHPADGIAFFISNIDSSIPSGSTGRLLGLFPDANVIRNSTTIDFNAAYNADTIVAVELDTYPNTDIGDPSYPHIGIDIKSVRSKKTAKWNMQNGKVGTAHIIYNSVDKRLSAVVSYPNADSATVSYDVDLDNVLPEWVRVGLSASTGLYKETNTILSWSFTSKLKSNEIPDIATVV

[11] = anti-His antibody binders, primary screen, artefact control for SMM control protein annotation, biochemical, small-molecule microarray, 635 nm fluorescence (AID 1128); conditions: anti-His Alexa647 antibody binding, higher = more signal;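 further: score merges feature fluorescence with signal-to-noise for each printed compound spot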
[12] = test system: Human papillomavirus type 1a E7 protein (residues 1-88); assay: HPV1a E7 small-molecule binders, primary screen, biochemical, small-molecule microarray, residues 1-88, 635 nm (AID 1129); conditions: small-molecule microarray binding, fluorescence 635 nm; higher = more signal
[13] = molecular target: Focal adhesion kinase 1 (Homo sapiens) (UniProt Q05397); assay: small-molecule microarray binders of FAK, primary screen, biochemical, 635/667 nm fluorescence, BSA, DTT (AID 1130); conditions: PTK2 binding, 635 nm fluorescence, higher = more signal;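 further: composite of spot emission at 667 nm and signal to noise over triplicate slides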
Focal adhesion kinase 1 (Homo sapiens), sequence (Q05397 whole entry, looked up): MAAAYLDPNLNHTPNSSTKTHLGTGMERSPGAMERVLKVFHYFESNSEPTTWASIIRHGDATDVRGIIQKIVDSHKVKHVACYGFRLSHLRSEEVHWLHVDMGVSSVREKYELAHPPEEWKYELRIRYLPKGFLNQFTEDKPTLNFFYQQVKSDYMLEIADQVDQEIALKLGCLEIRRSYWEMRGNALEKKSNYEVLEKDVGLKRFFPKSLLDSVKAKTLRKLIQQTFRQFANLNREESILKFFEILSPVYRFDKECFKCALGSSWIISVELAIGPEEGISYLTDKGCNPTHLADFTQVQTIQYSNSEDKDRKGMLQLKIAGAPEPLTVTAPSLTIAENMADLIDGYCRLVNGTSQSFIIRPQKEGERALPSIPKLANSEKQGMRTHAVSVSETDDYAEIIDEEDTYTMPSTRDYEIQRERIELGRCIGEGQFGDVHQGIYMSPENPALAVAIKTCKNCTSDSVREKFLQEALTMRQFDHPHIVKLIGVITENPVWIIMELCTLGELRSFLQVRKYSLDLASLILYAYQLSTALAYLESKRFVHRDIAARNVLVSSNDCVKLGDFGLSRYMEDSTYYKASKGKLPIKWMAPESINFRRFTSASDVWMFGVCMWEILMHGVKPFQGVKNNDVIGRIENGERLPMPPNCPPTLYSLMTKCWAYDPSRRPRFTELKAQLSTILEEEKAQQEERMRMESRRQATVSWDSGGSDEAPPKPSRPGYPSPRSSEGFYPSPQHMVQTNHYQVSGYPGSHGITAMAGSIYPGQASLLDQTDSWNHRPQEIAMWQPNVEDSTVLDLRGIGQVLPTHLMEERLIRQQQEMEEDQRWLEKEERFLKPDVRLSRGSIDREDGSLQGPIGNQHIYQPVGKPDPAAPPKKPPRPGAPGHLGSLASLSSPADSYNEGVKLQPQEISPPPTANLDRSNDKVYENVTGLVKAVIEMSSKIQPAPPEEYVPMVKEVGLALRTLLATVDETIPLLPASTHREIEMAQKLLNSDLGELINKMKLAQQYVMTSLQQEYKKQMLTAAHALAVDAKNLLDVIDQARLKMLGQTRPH

[14] = test system: Fibrinogen (Alexa647-labelled); assay: fibrinogen binders on compound microarrays, profiling panel, artefact control for SMM control-protein annotation, biochemical, small-molecule microarray, 635/667 nm fluorescence (AID 1131); conditions: fibrinogen-A647 binding fluorescence, higher = more signal;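 further: z-score merges 667 nm fluorescence with per-spot signal-to-noise over triplicate slides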
[15] = molecular target: Follistatin (Homo sapiens) (UniProt P19883); assay: follistatin binders on small-molecule microarrays, primary screen, biochemical, small-molecule microarray, 635/667 nm fluorescence (AID 1132); conditions: FST binding, 635 nm fluorescence, higher = more signal
Follistatin (Homo sapiens), sequence (P19883 whole entry, looked up): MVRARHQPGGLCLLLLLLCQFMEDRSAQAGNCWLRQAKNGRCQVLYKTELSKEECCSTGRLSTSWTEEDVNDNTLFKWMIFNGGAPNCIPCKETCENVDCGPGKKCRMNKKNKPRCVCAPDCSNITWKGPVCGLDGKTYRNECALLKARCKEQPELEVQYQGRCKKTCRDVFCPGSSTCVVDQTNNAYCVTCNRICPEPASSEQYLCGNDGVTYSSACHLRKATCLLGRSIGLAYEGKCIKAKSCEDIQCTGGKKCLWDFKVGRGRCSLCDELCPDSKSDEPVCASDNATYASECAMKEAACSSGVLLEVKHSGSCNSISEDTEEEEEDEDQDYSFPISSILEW

[16] = molecular target: Fibroblast growth factor 2 (Homo sapiens) (UniProt P09038); assay: FGF2 binders on small-molecule microarrays, primary screen, biochemical, small-molecule microarray, 635/667 nm fluorescence (AID 1133); conditions: small-molecule microarray binding, FGF2, fluorescence 635/667; higher = more signal
Fibroblast growth factor 2 (Homo sapiens), sequence (P09038 whole entry, looked up): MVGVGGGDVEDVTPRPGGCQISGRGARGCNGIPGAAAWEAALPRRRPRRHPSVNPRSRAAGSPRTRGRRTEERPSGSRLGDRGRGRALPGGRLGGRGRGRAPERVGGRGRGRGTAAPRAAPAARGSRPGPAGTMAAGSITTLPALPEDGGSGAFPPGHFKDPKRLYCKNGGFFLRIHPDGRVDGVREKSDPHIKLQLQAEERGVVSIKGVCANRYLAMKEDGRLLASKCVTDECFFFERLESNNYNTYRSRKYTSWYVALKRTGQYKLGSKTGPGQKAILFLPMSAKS

[17] = mitochondrial membrane potential change in A549 cells, profiling panel, cell-based, JC-1 fluorescence, basal, 24 h, 100 nL (AID 1138); conditions: higher = more signal;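 further: A549 lung adenocarcinoma cells under basal conditions with no added stimulus; test concentration not given here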
[18] = test system: Lefty1; assay: Lefty1 binders on small-molecule microarrays, primary screen, biochemical, small-molecule microarray, 635/667 nm fluorescence (AID 1139); conditions: small-molecule microarray binding, fluorescence 635/667; higher = more signal
[19] = test system: wheat germ agglutinin (Triticum aestivum), Alexa647-labelled; assay: wheat germ agglutinin binders on compound microarrays, profiling panel, artefact control for SMM control-protein annotation, biochemical, small-molecule microarray, 635/667 nm fluorescence (AID 1140); conditions: WGA-A647 binding, 635 nm fluorescence, higher = more signal;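 further: score merges 667 nm feature emission with signal to noise over triplicate slides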
[20] = molecular target: Luciferin 4-monooxygenase (Photinus pyralis) (UniProt P08659); assay: firefly luciferase enzyme inhibitors, primary screen, biochemical, luminescence, purified enzyme, 2006 set (AID 1141); conditions: SteadyGlo luminescence, 30 min, higher = more signal, called active from +8 up or from −8 down;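 further: cell-free assay with purified firefly luciferase at 100 ng per well in PBS; test concentration not given here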
Luciferin 4-monooxygenase (Photinus pyralis), sequence (P08659 whole entry, looked up): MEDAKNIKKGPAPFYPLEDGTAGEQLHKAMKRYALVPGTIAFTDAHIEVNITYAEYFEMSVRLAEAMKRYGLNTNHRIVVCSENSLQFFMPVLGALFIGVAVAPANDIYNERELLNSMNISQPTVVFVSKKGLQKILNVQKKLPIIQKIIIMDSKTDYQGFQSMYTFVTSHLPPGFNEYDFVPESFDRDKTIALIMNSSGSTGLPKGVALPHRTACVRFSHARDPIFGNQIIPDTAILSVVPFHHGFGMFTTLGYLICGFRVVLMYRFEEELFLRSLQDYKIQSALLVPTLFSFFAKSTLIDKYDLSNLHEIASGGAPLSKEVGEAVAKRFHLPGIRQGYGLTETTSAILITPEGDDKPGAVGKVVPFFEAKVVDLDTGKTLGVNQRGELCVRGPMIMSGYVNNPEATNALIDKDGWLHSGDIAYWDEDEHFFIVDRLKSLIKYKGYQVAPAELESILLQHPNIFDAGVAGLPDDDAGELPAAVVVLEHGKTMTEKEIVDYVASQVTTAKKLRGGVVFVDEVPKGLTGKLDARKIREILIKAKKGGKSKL

| Structure (SMILES) | composite z-score [1] | composite Z-score [2] | composite z-score [3] | composite z-score [4] | composite z-score [5] | composite z-score [6] | composite z-score [7] | composite z-score [8] | composite z-score [9] | composite z-score [10] | composite z-score [11] | composite z-score [12] | composite z-score [13] | composite z-score [14] | composite z-score [15] | composite z-score [16] | z-score [17] | composite z-score [18] | composite z-score [19] | z-score [20] |
| --- | --- | --- | --- | --- | --- | --- | --- | --- | --- | --- | --- | --- | --- | --- | --- | --- | --- | --- | --- | --- |
| CCN(CC)c1ccc(N2CC=CC34O[C@@H]5C=CCCOC(=O)C5[C@H]3C(=O)N(CCCCCCO)[C@@H]4C2=O)cc1 (stereo not given in full) | 0.254 | 0.469 (inactive) | -0.276 | -0.203 | 0.885 | 2.79 | 1.46 | 0.114 | -0.489 | -0.1 | 1.43 | 0.321 | 0.899 | -1.15 | -0.372 | -0.551 | -0.115 | 0.0079 | 0.623 | -4.35 (inactive) |
| CN(C)CCCCCCNC(=O)[C@H]1C[C@H]2C(=O)N[C@@H](CCCCN)C(=O)N2[C@H]1c1cccc(OCCO)c1 | 0.733 | 5.67 (inactive) | 1.95 | 0.986 | 0.773 | 4.1 | 0.952 | 1.33 | 1.46 | 1.25 | 3.31 | 1.35 | 3.91 | 0.977 | 1.54 | 0.844 | 0.332 | 1.41 | 1.64 | -0.485 (inactive) |
| C=CCOC(=O)[C@H]1[C@@H]2C(=O)O[C@@H](c3ccccc3)[C@@H](c3ccccc3)N2[C@@H](c2ccc(OCCOC(=O)[C@H]3C[C@H]4C(=O)N[C@@H](CCCCNC(C)=O)C(=O)N4[C@H]3c3cccc(OCCO)c3)cc2)[C@]12C(=O)Nc1ccccc12 | -0.168 | 0.93 (inactive) | -0.0026 | -0.114 | 0.392 | 2.16 | 0.168 | 1.25 | 1.31 | 1.15 | 2.14 | 1.18 | -0.333 | 0.525 | 1.31 | 1.53 | -0.472 | 1.08 | 0.38 | -0.487 (inactive) |
| COCCOC(=O)N1C(=O)[C@@]2(c3cc(C#CC4(O)CCCCCC4)ccc31)[C@H](c1ccccc1OCCO)N1[C@H](c3ccccc3)[C@H](c3ccccc3)OC(=O)[C@H]1[C@@H]2C(=O)N1CCN(c2ncccn2)CC1 | 0.781 | -0.291 (inactive) | -0.0313 | -0.0432 | 0.596 | 1.12 | 0.384 | 1.29 | 0.336 | 1.09 | 0.701 | 1.05 | 0.782 | 0.662 | 1.19 | 0.846 | -1.13 | 0.702 | 0.764 | -1.04 (inactive) |
| COC(=O)[C@@]1(Cc2ccc(F)cc2)[C@H]2c3cc(C(=O)N(C)C)n(Cc4ccc(Cl)c(C(F)(F)F)c4)c3C[C@H]2CN1C(=O)c1ccccc1 | 1.03 | 0.623 (inactive) | 0.405 | 0.266 | 0.77 | 3.26 | 1.05 | 1.31 | -0.899 | 1.15 | 2.56 | 1.22 | 1.14 | 1.01 | 0.909 | -0.542 | 1.98 | -0.764 | 1.4 | 1.04 (inactive) |
| C[C@H]1NC(=O)[C@@]23C(=O)N[C@@H](Cc4ccccc4)C2[C@H](C)[C@@]2(C)O[C@H]2C3/C=C/C/C=C\CNC(=O)[C@@H]2CCCN2C1=O (stereo not given in full) | -0.274 | 0.542 (inactive) | -0.229 | -0.14 | 0.507 | 0.0441 | -0.301 | 0.574 | 0.258 | 1.13 | -0.224 | 0.303 | 0.0122 | 0.859 | 1.05 | 0.692 | 0.419 | 0.946 | 0.765 | 0.193 (inactive) |
| CC(C)C[C@@H]1NC(=O)[C@@H]2C[C@H](C(=O)O)[C@H](c3cccc(OCCO)c3)N2C1=O | -0.494 | -0.303 (inactive) | -0.204 | -0.164 | 0.673 | 1.78 | 0.283 | -0.0754 | 0.707 | 0.684 | 2.29 | -0.312 | -0.176 | -0.0031 | 0.495 | 0.89 | -0.0906 | -0.375 | 0.275 | -0.291 (inactive) |
| COC(=O)[C@@]1(Cc2ccc(OC)cc2)[C@H]2c3cc(C(=O)N4CCCC4)n(CCN4CNCC4=O)c3C[C@H]2CN1C(=O)c1ccccc1 | 1.1 | 0.413 (inactive) | 1.49 | 0.967 | 0.57 | 1.79 | 0.104 | -0.764 | -0.316 | -0.234 | 3.25 | 1.16 | 1.06 | 0.326 | -1.02 | -0.48 | -0.0456 | -0.899 | 0.949 | -0.119 (inactive) |
| CC(C)NC(=O)[C@@]1(c2ccc([N+](=O)[O-])cc2)CC(=O)N(C2CCCCC2)[C@@H]1c1ccc(CO)cc1I | 0.0092 | 0.691 (inactive) | -0.0647 | 0.083 | 0.421 | 1.27 | 0.321 | 0.93 | -0.589 | 0.347 | -0.0568 | 1.15 | 0.52 | -0.517 | -0.315 | -0.331 | 2.97 | -0.491 | -0.0784 | -1.11 (inactive) |
| COCCCNC(=O)[C@@H]1c2ccccc2C(=O)N(Cc2ccccc2Cl)[C@H]1c1ccc(CO)cc1 | -0.432 | -0.129 (inactive) | -0.147 | 0.151 | 0.656 | 1.72 | -0.503 | 0.95 | 0.683 | 0.772 | 3.19 | 1.17 | 0.36 | 0.381 | 1.33 | 1.04 | 2.35 | 0.753 | -0.0431 | -1.27 (inactive) |
| C=CCN1C(=O)[C@]2(O[C@H](CCn3cc([C@H](O)c4ccccc4)nn3)[C@@H]([Si](C)(C)c3ccc(OC)cc3)[C@@H]2C)c2cc(N3CCC3=O)ccc21 | 0.621 | 0.156 (inactive) | -0.226 | -0.0826 | 0.337 | 0.855 | 0.407 | 0.564 | 0.587 | 0.882 | 0.211 | 1.16 | 0.309 | -0.713 | 1.28 | 0.792 | 1.37 | 1.2 | 0.386 | 0.114 (inactive) |
| C=CCNC(=O)[C@H]1[C@@H]2C(=O)O[C@@H](c3ccccc3)[C@@H](c3ccccc3)N2[C@@H](c2ccccc2OCCO)[C@]12C(=O)Nc1ccc(C#CCC(C(=O)OC)C(=O)OC)cc12 | -0.195 | 1.15 (inactive) | 0.308 | 0.0029 | 0.251 | 2.23 | 0.634 | 1.29 | 1.37 | 0.944 | 1.46 | 1.26 | 0.412 | 0.931 | 1.35 | 1.27 | 0.627 | 1.25 | 1.28 | 0.62 (inactive) |
| CO[C@H]1O[C@H](CO)[C@@H](OC(=O)Nc2ccc(C(F)(F)F)cc2)[C@H](OC(=O)Nc2ccc3c(c2)OCO3)[C@@H]1OC(=O)Nc1ccc2c(c1)OCO2 | 0.835 | -0.279 (inactive) | 0.149 | -0.164 | 0.238 | 1.83 | 0.579 | 1.33 | 0.0643 | 1.14 | 2.18 | 1.22 | 1.43 | 0.607 | 1.17 | 0.397 | -0.656 | 0.537 | 0.729 | -17.3 (active) |
| CCCC[C@H]1OB(O)C[C@H]2C1=C(COC)C[C@H]1C(=O)N(C)C(=O)[C@H]12 | -0.126 | -0.618 (inactive) | -0.0328 | -0.201 | 0.39 | 0.502 | 0.0459 | 0.462 | 0.245 | 0.744 | 0.415 | -0.292 | 0.18 | 0.144 | 0.824 | 0.846 | 0.145 | 0.896 | 0.631 | -0.656 (inactive) |
